According to PubChem BioAssay (NCI):
About 83,000 compounds went through this panel and 20% of them were active in at least one assay; those are over-represented in the sample as a whole.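 Activity criterion: percent growth below 10, measured after cells in 96-well plates were exposed to a single compound concentration for 48 hours.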 Unmarked numbers belong to inactive results. Calls of active or inactive are those of the source.

What follows are compounds tested on MDA-MB-468 breast (assay: NCI-60 one-dose screen, 48 h (100 = growth as untreated, 0 = no growth, -100 = all killed)). Details: 10 µM unless noted.

| Structure (SMILES) | growth |
| --- | --- |
| CC(=O)OC1CC2CCC1(C)C2(C)C (stereo not given) | 103% |
| CCCN(CCC)C(=O)c1ccc(C)cc1 | 96.3% |
| Cc1ccccc1C(=O)c1ccccc1C(=O)O | 108% |
| COc1ccc(C(=O)N=Nc2c(O)n(C)c3ccccc23)cc1 | 95.2% |
| Cc1ccc(/C=C(\C#N)C(=O)Nc2ncc(Cc3cc(Cl)ccc3Cl)s2)o1 | 69.6% |
| C=CC[P+](c1ccccc1)(c1ccccc1)c1ccccc1 | 10.9% |
| CCN1CCN(c2nc(C)cc(N(CCCNc3ccnc4cc(Cl)ccc34)Cc3ccco3)n2)CC1 | 84.2% |
| CNc1nc(NC2CCCC2)nc(Sc2ccc(OC)cc2)n1 | 42.5% [100 µM] |
| COc1cc(/C=C/c2c(C(C)=O)c(C)nc3ccccc23)cc(OC)c1OC | -4.86% (active) |
| COc1ccc(NC(=O)C2c3ccccc3C(=O)N(CC(C)C)C2c2cccs2)cc1 (stereo not given) | 82.3% |
| COc1cc(/C=C2\C(=O)N(CCCOc3cc(O)c4c(=O)cc(-c5ccccc5)oc4c3)c3ccccc32)cc(OC)c1O | 89.4% |
| Cc1c(C)c(C)c([N+](=O)[O-])c([N+](=O)[O-])c1C | 82.1% |
| COc1cc2c(cc1OC)N(CCO)C1=C(C(=O)OC1)C2c1ccc(Cl)c(Cl)c1 (stereo not given) | 112% |
| C[n+]1c2ccccc2nc2ccccc21 | 9.7% (active) |
| O=C(O)c1cn(C2CC2)c2cc(N3CCN(C(=O)Nc4nc(-c5ccc(Cl)cc5)cs4)CC3)c(F)cc2c1=O | 9.76% (active) |
| N[C@H](CS)C(=O)O | 93.1% |
| C/C(=C\c1cnc(C)s1)[C@@H]1C[C@@H]2O[C@@H]2CCC[C@H](C)[C@H](O)[C@@H](C)C(=O)C(C)(C)[C@@H](O)CC(=O)O1 | 43.4% |
| O=C(Nc1ccc(-c2nc(-c3cccc(OCCN4CCOCC4)c3)c(-c3ccnc(Br)c3)[nH]2)cc1)c1ccccc1 | -6.35% (active) |
| COC1=CC(c2ccc[nH]2)=N/C1=C\c1[nH]c(C)c(CC(=O)OCc2ccccc2)c1CCC(=O)OCc1ccccc1 | -31.2% (active) |
| O=C(c1ccc(-c2nc(CSc3nc4ccccc4s3)no2)cc1)N1CCSCC1 | 4.1% (active) |

| Structure (SMILES) | growth |
| --- | --- |
| N#Cc1cncc(-c2ccc3ncnc(Nc4cccc(Cl)c4)c3c2)c1 | 9.34% (active) |
| CCOC(=O)C1=C(C)NC(SCc2nnc(-c3ccc(Cl)cc3)o2)=NC1c1ccc(Cl)cc1Cl (stereo not given) | 88.4% |
| CSC1=N/C(=C\c2cccc(OCc3ccc(Cl)cc3)c2)C(=O)N1 | 68.6% |
| Nc1ncnc2c1c(-c1ccc(Oc3ccccc3)cc1)nn2CC1SSCC1O (stereo not given) | -24.8% (active) |
| CNc1ncc2cc(-c3ccc(-c4ncccc4F)cc3Cl)c(=O)n(CC3OCC(N)CO3)c2n1 (stereo not given) | 34.5% |
| FC(F)(F)c1nc2c(NCc3ccc(-c4ccccc4)cc3)cccc2[nH]1 | 70.2% |
| CN1CCN(CC(=O)N(C)c2ccc(N=C(c3ccccc3)c3c(O)[nH]c4ccc([N+](=O)[O-])cc34)cc2)CC1 | 87.8% |
| CCCCCCCOc1cccc(/C=C2\N=C3SCCCN3C2=O)c1 | 89.2% |
| Cc1nn(-c2ccccc2)c2ncc3c(c12)C(=O)N(Cc1ccccc1)C3=O | 77.8% |
| CCN=C1C=CC(=C(c2ccc(N)cc2)c2ccc(N(CC)CC)c(C)c2)C=C1 | -32.9% (active) |
| OCc1cccc(F)c1 | 68.9% |
| CCCCOc1nc2ccc(OC)cc2cc1-c1cc(-c2ccc(Cl)cc2)nc(-c2ccc(Cl)cc2)c1 | 95.2% |
| CNCCNc1nc2ccccc2c2c(=O)c3cccc(C)c3sc12 | -14.9% (active) |
| CN1CCN(c2ccc(NC(=O)c3cncnc3Nc3ccc(OCc4ccccn4)c(Cl)c3)cc2)CC1 | 38.1% |
| Cc1ncc(C(=O)Nc2ccc(CN3CCN(C)CC3)c(C(F)(F)F)c2)cc1C#Cc1cnc(N)cc1C#N | 68.2% |
| CC(C)N(CCOC(=O)Nc1ccccc1Cl)C(C)C | 104% |
| C#CCOC(=O)Nc1ccccc1 | 117% |
| Cc1cc(NS(=O)(=O)c2ccc(-c3cnc(C4CC4)o3)cc2)ccc1Cl | -6.6% (active) |
| N#CN1CCC[C@H]1C(=O)N1CCc2c(-c3[nH]nc4ncccc34)cccc21 | -19% (active) |
| CCCCN(CCCC)CCCN=c1nc2c(c(N)n1-c1ccccc1)c(=S)n(-c1ccccc1)c(=S)n2-c1ccccc1 | -89.9% (active) |
